Sampled rows, rich in hits. Any-hit rate of the full collection: about 6.9%.
ASM inhibitor: inhibitors of human secretory acid sphingomyelinase; P17405; placental ASM, HMU-PC fluorogenic substrate, 60 min; AID 504937; Potency, µM (highest dose often 57.5 µM), without a hit: top-dose activity change, negative = inhibition, most hits filed as inhibitors; 0.006% of 340,000 active; also: potency is read from the fitted curve at half-maximal effect
Target sequence (P17405 47-631 limits assumed): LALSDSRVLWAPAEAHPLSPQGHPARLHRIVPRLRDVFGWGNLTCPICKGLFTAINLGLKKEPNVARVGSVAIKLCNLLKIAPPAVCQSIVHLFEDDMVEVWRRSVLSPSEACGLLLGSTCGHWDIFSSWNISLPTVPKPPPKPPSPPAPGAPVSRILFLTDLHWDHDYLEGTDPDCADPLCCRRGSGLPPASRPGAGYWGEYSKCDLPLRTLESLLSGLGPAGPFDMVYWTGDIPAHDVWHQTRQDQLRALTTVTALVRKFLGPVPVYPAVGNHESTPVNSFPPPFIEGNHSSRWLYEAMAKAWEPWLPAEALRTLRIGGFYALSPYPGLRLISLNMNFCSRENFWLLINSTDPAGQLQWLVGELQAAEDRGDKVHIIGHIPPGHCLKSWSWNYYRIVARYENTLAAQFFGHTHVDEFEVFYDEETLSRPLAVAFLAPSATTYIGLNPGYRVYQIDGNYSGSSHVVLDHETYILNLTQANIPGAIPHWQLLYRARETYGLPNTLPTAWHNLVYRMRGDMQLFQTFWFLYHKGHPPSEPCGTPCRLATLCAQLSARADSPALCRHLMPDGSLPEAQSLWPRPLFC
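qHTS format. ASM enzyme prepared from human placenta hydrolyses the fluorogenic substrate HMU-PC0 (9 uM final) over 60 min at 37 °C after a 10 min compound preincubation.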
Giardia killer: kills Giardia lamblia | activity change, % at 7.66 µM, hits read low | AID 540267 | 0.15% of 340,000 active | Giardia lamblia trophozoite viability; in the data active = activity change below about -80%; inconclusive = between about -30% and that limit;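 also: parasites exposed to compound for two days anaerobically before the ATP read; % is scaled to controls: 0 for no effect and ±100 for the full control effect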
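Giardia trophozoites, 100 cells per well, were exposed to compounds for 48 hrs at 37 deg C under anaerobic conditions; viability was then read as ATP content by bioluminescence after 15-30 min at room temperature.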
KB-V1 MDR tox: kills drug-selected multidrug resistant KB-V1 cells; KB-V1 MDR cells viability, CellTiter-Glo, 72 h; Potency, µM (highest dose often 46.1 µM), most hits filed as cytotoxic; 3.4% of 400,000 active; also: potency is read from the fitted curve at half-maximal effect; % is scaled to controls: 0 for no effect and ±100 for the full control effect; nearly all actives have a fitted effect of over 60% in size
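Compound-treated KB-V1 multidrug-resistant cells, 72 h, 37 degrees C; viability by CellTiter-Glo. Fitted qHTS curves give the values.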
SW480 rereplic: inducers of DNA re-replication in SW480 colon cancer cells; SW480 DNA re-replication, Hoechst DNA content imaging, 48 h; Potency, µM (titrated, usually from 46.1 µM), for the others: at the top dose re-replication activation, usual class: activators; 1.8% of 340,000 active; AID 624297; also: potency is read from the fitted curve at half-maximal effect; % of control where 0% means no effect; nearly all actives have a fitted effect of over 55% in size
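Image-based DNA-content assay: after two days of treatment, nuclei were labelled with the DNA dye Hoechst and imaged, and hits were compounds raising the count of nuclei showing high fluorescence intensity.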
KB-3-1 tox: KB-3-1 parental cell cytotoxicity | KB-3-1 viability, CellTiter-Glo ATP luminescence, 72 h | 1.4% of 400,000 active | Potency, µM (highest dose often 46.1 µM), usual class: cytotoxic | AID 1347075; also: potency is read from the fitted curve at half-maximal effect; % is scaled to controls: 0 for no effect and ±100 for the full control effect; nearly all actives have a fitted effect of over 60% in size
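Viability of parental KB-3-1 cells, measured by CellTiter-Glo luminescence, followed a 72 h incubation at 37 °C with pinned compounds in phenol-red-free DMEM containing 10% FBS.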
MCF10A rereplic: DNA re-replication induction in MCF 10a cells. 2.9% of 350,000 active. Potency, µM (doses to about 46.1 µM), inactives show top-dose activity, positive = re-replication, actives largely listed as activators. MCF 10A DNA re-replication, Hoechst nuclear intensity, 48 h. AID 624296; also: potency is read from the fitted curve at half-maximal effect; % of control where 0% means no effect; nearly all actives have a fitted effect of over 50% in size
Numbers without * were called inactive; i = inactive; ? = inconclusive; / = no result given; ! = repeats disagree; [ ] = remark or other dose. Unless noted, calls follow the shape of the dose curve; as a rule, active = well fitted curve in the direction sought with a large enough effect; inconclusive = small, poorly fitted or top-dose-only effect, or another doubt; inactive = no such curve, though single readings can be large; an effect the other way counts as inactive or inconclusive.

SMILES	ASM inhibitor	Giardia killer	KB-V1 MDR tox	SW480 rereplic	KB-3-1 tox	MCF10A rereplic
Cc1ccccc1OCC(=O)Nc1ccc2nc(SCc3ccccc3)sc2c1	/	/	?	/	i	/
Cc1ccc(S(=O)(=O)N2c3cc(C)ccc3OCC2C(C)(C)C)cc1 (centres undefined)	-4%	-13	?	?	?	16µM*
Cc1ccc(CNC(=O)Cc2ccc(Br)cc2)cc1	-1%	11	?	?	?	6.5µM*
Brc1ccc(-c2nc3ccccn3c2Nc2ccc3c(c2)OCCO3)o1	/	/	i	/	i	/
CCN1CCCC1CNCc1ccc(OCc2ccc(Cl)nc2)c(OC)c1 (centres undefined)	5%	25	i	23%	i	5.8µM*
Cc1cc(C)nc(NC2=NCCN2C(=S)Nc2ccc(C)c(C)c2)n1	2%	-9	i	-6%	i	4%
O=C(NC1CCOCC1)C1CCC(=O)N(Cc2ccc(Cl)cc2)C1 (centres undefined)	-3%	10	i	9.2µM*	?	9%
Cc1cc2c(sc3ccccc32)c(C)n1	4%	17	21µM*	-17%[9.22 µM]	?	-4%
Nc1ncnc2c1c(-c1ccc(Oc3ccccc3)cc1)cn2C1CCCC1	-18%	1	?	2%	i	?
COc1ccccc1C(c1nnnn1C(C)(C)C)N1CCCc2ccccc21 (centres undefined)	-6%	-3	23µM*	?	?	-10%
COc1cc(-c2cnc3c(NC=O)cc(-c4ccc(C)cc4)cn23)cc(OC)c1OC	/	/	0.58µM*	/	0.16µM*	/
c1ccc2ncccc2c1	0%	-1	i	-3%	?	14%
COc1ccc(-c2cc(-c3nnc(COC(=O)C4CC4C)o3)c3ccccc3n2)cc1OC (centres undefined)	46%	-12	?	16µM*	i	?
Cc1cc(OCC(=O)Nc2ccc(C(=O)OC3CCCCC3)cc2)ccc1Cl	/	/	i	/	i	/
CCCCNC(=O)c1ccc2c(c1)ncn2C1CCCC1	0%	6	i	-11%	i	-8%
Cc1c(Cl)cccc1NC(=O)CSc1ncc2c(n1)-c1ccccc1N(C)S2(=O)=O	/	/	i	/	i	/
Cc1cc2c(cc1C)N(C(=O)CCl)CCN2C(=O)CCl	3%	5	7.3µM*	3.7µM*	15µM*	4.6µM*
Cc1ccc(C=Cc2ccccn2)cc1	/	/	i	/	i	/
Cc1ccccc1CNC(=O)Cn1ncn2nc(-c3cccs3)cc2c1=O	/	/	i	/	i	/
COc1cc2c(cc1OC)C(COc1ccc([N+](=O)[O-])cc1)N(C(C)=O)CC2 (centres undefined)	0%	11	?	-1%	16µM*	-3%
CCOCCCNC(=O)c1ccc2c(c1)N=C(CC)c1cc(Br)ccc1S2	-8%	5	0.52µM*	1.8µM*	1µM*	?
COc1cc2c(cc1NS(=O)(=O)N1CCCCC1)oc1ccccc12	-25%	-10	i	?	i	10µM*
CCC(=O)Nc1ccc(N2CCN(C(=O)c3ccccc3C)CC2)cc1	-1%	-1	i	2%	i	5%
CCN=c1scc(-c2ccccc2)n1/N=C/c1ccccn1	36%	?	?	-3%	8.2µM*	21µM*
COC(=O)c1ccccc1NC(=O)C1CC(c2ccccc2O)=NO1 (centres undefined)	-8%	4	i	0%	i	-8%
SMILES	ASM inhibitor	Giardia killer	KB-V1 MDR tox	SW480 rereplic	KB-3-1 tox	MCF10A rereplic
CCOC(=O)CNC(=O)Nc1cc(C(=O)NCc2ccc(C(C)C)cc2)ccc1N1CCCC1	/	/	i	/	i	/
COc1ccc(-n2c(Cc3ccccc3)nnc2SCC(=O)N2CCCc3ccccc32)cc1	-2%	1	i	1%	i	4%
C=C1C=C(C)n2ncc(C(=O)Nc3ccccc3C(=O)OC)c2N1	/	/	i	/	?	/
CCCn1c(=O)c2c(nc3n2CCCN3Cc2ccccc2)n(C)c1=O	-5%	8	i	-11%	i	10%
CC(C)(C)Nc1ncnc2sc(-c3ccccc3)cc12	-8%	8	i	?	?	18µM*
CC(=O)Nc1cccc(NC(=O)c2cc(-c3cccnc3)nc3ccc(Br)cc23)c1	-23%	-8	i	?	i	12µM*
CC1(C)CC(=O)C(N=Nc2c(Cl)cc(Cl)cc2Cl)=C(O)C1	2%	-8	i	2%	i	1%
Cc1cc2oc(C(=O)NCc3ccccc3)cc(=O)c2cc1C	0%	11	i	8.2µM*	i	14%
CCn1c(=NC(=O)c2ccc(S(=O)(=O)N3CCCCC3)cc2)sc2cccc(OC)c21	/	/	i	/	i	/
Clc1ccc(-c2nc3ccncc3[nH]2)cc1	4%	-11	18µM*	-13%	?	2%
N#Cc1cccc(NC(=O)CSc2ccc3c4c(cccc24)C(=O)c2ccccc2-3)c1	-4%	-29	21µM*	?	?	7.3µM*
Cc1cc(C)nc(Nc2ncc(O)n2-c2ccc(C)c(Cl)c2)n1	0%	12	i	-11%	i	2%
COc1ccc(-c2cc(C(F)(F)F)nc(-n3ccnc3C)n2)cc1	0%	0	21µM*	-7%	?	8%
CCCCCCCn1c(=O)c(C(=O)OC)c(N)c2ccccc21	-12%	3	15µM*	0%	i	0%
Cc1cc(/C=C/C#N)cc(C)c1Nc1nc(Nc2ccc3n[nH]nc3c2)c2[nH]cnc2n1	/	/	i	/	i	/
Cc1ccc(-c2nnc(SCC(=O)N/N=C/c3c(C)nn(-c4ccccc4)c3C)n2-c2ccc(C)cc2)cc1	-12%	10	21µM*	4%	?	-1%
COc1ccccc1COCC(O)CN1CCN(S(=O)(=O)c2cccc(F)c2)CC1 (centres undefined)	0%	-6	i	29%	i	6%
Cc1ccc2oc(-c3cccc(NC(=O)c4ccc(N5CCC(C)CC5)c([N+](=O)[O-])c4)c3)nc2c1	/	/	i	/	i	/
CC(C)(C)c1ccc(Cn2nnc3c(=O)[nH]c(C4CCN(C(=O)c5ccco5)CC4)nc32)cc1	-23%	-10	i	-3%	?	13%
O=C(C[n+]1cccc2cccc(O)c21)c1ccc2ccccc2c1	/	/	i	/	i	/
